Reference: PubChem BioAssay (NCATS)
A number with no mark means an inactive call. Results filed as inconclusive are left out. A call without a number means that no potency is given here. Active and inactive are the calls of the source. The call rests on the fitted dose curve; in most records, active means well fitted curve in the direction sought with a large enough effect; inconclusive means small, poorly fitted or top-dose-only effect, or another doubt; inactive means no such curve, though single readings can be large; an effect the other way counts as inactive or inconclusive.

Assays:
[1] = biological target: Glutathione peroxidase 1 (Homo sapiens) (UniProt P07203); test: Primary qHTS Assay for Inhibitors of Recombinant Selenoprotein Glutathione Peroxidase 1 (GPX1) (AID 1845191); further: nearly all actives have a fitted effect of over 65% in size
Sequence of Glutathione peroxidase 1 (Homo sapiens) (P07203 whole entry, looked up): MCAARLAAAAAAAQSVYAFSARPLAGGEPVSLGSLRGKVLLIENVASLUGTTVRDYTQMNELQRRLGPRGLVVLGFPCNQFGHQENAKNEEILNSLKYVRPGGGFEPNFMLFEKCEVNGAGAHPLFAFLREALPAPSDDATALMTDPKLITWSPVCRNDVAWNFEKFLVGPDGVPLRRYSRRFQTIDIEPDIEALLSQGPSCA
Method in brief: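 GR-coupled assay: compounds preincubated 30 min at room temperature with GPX1, then reaction started with CHP; final 10 nM GPX1, 1 mM GSH, 0.5 mM CHP, 0.5 mM NADPH, 100 nM GR, 0.01% BSA, pH 7.5 Tris buffer. NADPH fluorescence (340/450 nm) read at 0 and 15 min.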

[2] = biological target: Phospholipid hydroperoxide glutathione peroxidase GPX4 (Homo sapiens) (UniProt P36969); test: Primary qHTS Assay for Inhibitors of Recombinant Selenoprotein Glutathione Peroxidase 4 (GPX4) (AID 1845192); further: nearly all actives have a fitted effect of over 65% in size; on activity change, negative = inhibition: series mostly up to about 50 µM
Sequence of Phospholipid hydroperoxide glutathione peroxidase GPX4 (Homo sapiens) (P36969 whole entry, looked up): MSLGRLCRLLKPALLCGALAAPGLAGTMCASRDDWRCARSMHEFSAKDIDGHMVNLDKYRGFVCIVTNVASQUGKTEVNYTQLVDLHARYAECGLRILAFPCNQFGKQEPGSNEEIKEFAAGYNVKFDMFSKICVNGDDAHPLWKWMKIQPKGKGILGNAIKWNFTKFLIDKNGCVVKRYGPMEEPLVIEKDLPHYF
Method in brief: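 GR-coupled assay: recombinant GPX4 preincubated 30 min with compound at room temperature; final 200 nM GPX4, 1 mM GSH, 0.5 mM cumene hydroperoxide, 0.5 mM NADPH, 100 nM GR, 0.01% BSA, pH 7.5 Tris. NADPH fluorescence (340/450 nm) read at 0 and 15 min.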

[3] = biological target: Luciferin 4-monooxygenase (Photinus pyralis) (UniProt P08659); test: Primary firefly luciferase (FLuc) qHTS assay for identification of artifact compounds. (AID 1845220); further: nearly all actives have a fitted effect of over 60% in size; on activity change, negative = inhibition: series mostly up to about 54 µM
Method in brief: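 Enzymatic FLuc inhibition assay: compounds pre-exposed to luciferin/ATP (10 uM each) for 15 min, then purified P. pyralis enzyme at 10 nM added. Read-out: luminescence at 5 min.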

[4] = Primary fluorescence-based thiol-reactive (MSTI) qHTS assay for identification of artifact compounds. (AID 1845221); further: nearly all actives have a fitted effect of over 65% in size; further: potency means the concentration at half of the fitted maximal effect;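 on activity change, negative = thiol reactive: series mostly up to about 54 µM; thiol-reactive compounds lower the probe fluorescence signal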
Method in brief: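 Thiol-reactive compounds detected by quenching of 4 uM MSTI fluorescence (525/598 nm) after 1 h room-temperature dark incubation in PBS pH 7.4, 2% DMSO. qHTS titration; percent inhibition Hill-fitted against Acetyl-MSTI/MSTI controls.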

[5] = tested on: Nanoluciferase (engineered Oplophorus gracilirostris luciferase); test: Primary Nanoluciferase (NLuc) qHTS assay for identification of artifact compounds. (AID 1845222);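 further: NLuc secreted into diluted conditioned medium of S16 cells; series mostly up to about 54 µM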
Method in brief: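 S16 cell supernatant NLuc, 1:55; cpds qHTS; 15 min RT dark; Nano-Glo substrate 1:100, 5 min; luminescence; Hill fit of % inhibition.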

[6] = Primary redox qHTS assay for identification of artifact compounds. (AID 1845223)
Method in brief: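 Amplex Red (25 uM) and HRP (250 mU/mL) in HBSS, with compounds for 15 min, then 250 uM DTT for 30 min, room temperature, dark. Fluorescence 525/598 nm read; normalized to DMSO and 10 uM DA3003; Hill fit.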

SMILES | Potency [1] | Potency [2] | Potency [3] | Potency [4] | Potency [5] | Potency [6] | outcome [1] | activity change, negative = inhibition [2] | outcome [3] | activity change, negative = thiol reactive [4] | activity, negative = inhibition [5] | redox activity (% of DA3003) [6]
O=C(/C=C/c1ccc(O)cc1)OCC1=CC2OC(=O)C3=CO[C@@H](O[C@@H]4O[C@H](CO)[C@@H](O)[C@H](O)[C@H]4O)[C@H]1[C@@H]32 (some centres undefined) | inactive | inactive | inactive | inactive | inactive | inactive |  |  |  |  |  | 
C=C1CC[C@@H]2[C@](C)(CC[C@H](O)[C@@]2(C)CCC=C(C)C)[C@@H]1Cc1c[nH]c2ccccc12 | inactive | inactive | inactive | inactive | inactive | inactive |  |  |  |  |  | 
CC1=CC(=O)CC(C)(CO[C@@H]2O[C@H](CO)[C@@H](O)[C@H](O)[C@H]2O)C1(O)/C=C/C(C)=C/C(=O)O (some centres undefined) | inactive | inactive | inactive | 13 µM (active) | inactive | inactive |  |  |  |  |  | 
Cc1cc(C)cc(NC(=O)Cc2ccc(OC(C)(C)C(=O)O)cc2)c1 | inactive | inactive | inactive | inactive | inactive | inactive |  |  |  |  |  | 
O=C(NCC(=O)N1CC[C@H](NC2CCC(O)(c3ccc(-c4ncccn4)cn3)CC2)C1)c1cccc(C(F)(F)F)c1 (some centres undefined) | inactive | inactive | inactive | inactive | inactive | inactive |  |  |  |  |  | 
Cc1onc(-c2ccccc2)c1C(=O)N[C@@H]1C(=O)N2[C@@H]1SC(C)(C)[C@@H]2C(=O)O | inactive | inactive | inactive | inactive | inactive | inactive |  |  |  |  |  | 
CC(C)(O)c1ccc2c(c1)C(=O)CC1[C@](C)(CO)CCC[C@]21C (some centres undefined) | inactive | inactive | inactive | 13.1 µM (active) | inactive | inactive |  |  |  |  |  | 
O=C(O)[C@H]1CCCC[C@H]1C(=O)N1CCc2ccccc2[C@H]1CN1C(=O)c2ccccc2C1=O | inactive | inactive | inactive | inactive | inactive | inactive |  |  |  |  |  | 
CN1CCC(c2c[nH]c3ccc(NC(=O)c4ccc(F)cc4)cc23)CC1 | inactive | inactive | inactive | inactive | inactive | inactive |  |  |  |  |  | 
COc1cc([C@H]2OC[C@]3(OC(C)=O)[C@@H](c4ccc(O[C@@H]5O[C@H](CO)[C@@H](O)[C@H](O)[C@H]5O)c(OC)c4)OC[C@H]23)ccc1O | inactive | inactive | inactive | inactive | inactive | inactive |  |  |  |  |  | 
C=CC1C(O[C@@H]2O[C@H](CO)[C@@H](O)[C@H](O)[C@H]2O)OC=C(C(=O)OC)C1Cc1nccc2c1[nH]c1ccccc12 (some centres undefined) | inactive | inactive | inactive | inactive | inactive | inactive |  |  |  |  |  | 
COc1cc(/C=C/C(=O)OC2[C@H](O)CC(O)(C(=O)O)C[C@H]2O)ccc1O (some centres undefined) | inactive | inactive | inactive | inactive | inactive | inactive |  |  |  |  |  | 
COc1c(C)c2c(c(O)c1C/C=C(\C)CC/C=C(\C)CCC(=O)O)C(=O)OC2 | inactive | inactive | inactive | inactive | inactive | inactive |  |  |  |  |  | 
COc1cc(CCc2ccccc2)c(C(=O)O)c2c1CC(C(C)(C)O)O2 (centres undefined) | inactive | inactive | inactive | inactive | inactive | inactive |  |  |  |  |  | 
CC(C)c1ccc(CC(=O)N2CCC[C@@H](c3cccc(OC(C)(C)C(=O)O)c3)C2)cc1 | inactive | inactive | inactive | inactive | inactive | inactive |  |  |  |  |  | 
COc1ccccc1-n1c(SCC(=O)Nc2nc3ccc(C)cc3s2)nc2c(c1=O)SCC2 | inactive | inactive | inactive | inactive | inactive | inactive |  |  |  |  |  | 
C=C1C(OC(C)=O)C(=O)C2C(C)(C)C(OC(C)=O)CCC2(C)C1CC(OC(C)=O)/C(C)=C/COC(C)=O (centres undefined) | inactive | inactive | inactive | inactive | inactive | inactive |  |  |  |  |  | 
C=C1C[C@]23C[C@H]1CC[C@H]2[C@@]12C=C[C@H](O)[C@@](C)(C(=O)O1)[C@H]2[C@@H]3C(=O)O | inactive | inactive | inactive | inactive | inactive | inactive |  |  |  |  |  | 
CCOc1ccc(-c2ccc(Cn3c(CC(C)(C)C(=O)O)c(SC(C)(C)C)c4cc(OCc5ccc(C)cn5)ccc43)cc2)cn1 | inactive | inactive | inactive | inactive | inactive | inactive |  |  |  |  |  | 
CC1(O)CCC2C(C(=O)O)=COC(OC3OC(CO)C(O)C(O)C3OC(=O)/C=C/c3ccc(O)cc3)C21 (centres undefined) | inactive | inactive | inactive | 3.27 µM (active) | inactive | inactive |  |  |  |  |  | 

SMILES | Potency [1] | Potency [2] | Potency [3] | Potency [4] | Potency [5] | Potency [6] | outcome [1] | activity change, negative = inhibition [2] | outcome [3] | activity change, negative = thiol reactive [4] | activity, negative = inhibition [5] | redox activity (% of DA3003) [6]
CCOC(=O)c1ccc(N(C)c2csc(-c3ccccc3)n2)cc1 | inactive | inactive | inactive | inactive | inactive | inactive |  |  |  |  |  | 
O=C(/C=C/c1ccc(O)cc1)OC[C@]12O[C@H]1[C@@H](O)[C@@H]1C=CO[C@@H](O[C@@H]3O[C@H](CO)[C@@H](O)[C@H](O)[C@H]3O)[C@@H]12 | inactive | inactive | inactive | inactive | inactive | inactive |  |  |  |  |  | 
C[C@@H]1O[C@@H](O[C@@H]2[C@@H](O)[C@H](O[C@@H]3[C@@H](O)[C@@H](O)[C@H](O[C@H]4[C@H](OC(=O)[C@]56CCC(C)(C)C[C@H]5C5=CCC7[C@@]8(C)C[C@H](O)[C@H](O[C@@H]9O[C@@H](C)[C@H](O)[C@@H](O)[C@H]9O)[C@@](C)(CO)C8CC[C@@]7(C)[C@]5(C)C[C@H]6O)O[C@H](C)[C@H](O)[C@@H]4O)O[C@H]3C)OC[C@H]2O)[C@H](O)[C@H](O)[C@H]1O (some centres undefined) |  |  |  |  |  |  | inactive [at 9.52 µM] | 0.486% [at 9.73 µM] | inactive [at 11.6 µM] | 292% [at 11.5 µM] | 4.95% [at 11.6 µM] | 10.9% [at 11.5 µM]
FC(F)(F)c1cc(C(F)(F)F)c2ccc3nc(-c4nnco4)cn3c2n1 | inactive | inactive | inactive | inactive | inactive | inactive |  |  |  |  |  | 
COc1cc2c(cc1OC)CN(C(=O)[C@@H](NCc1ccncc1)C(C)(C)C)CC2 | inactive | inactive | inactive | inactive | inactive | inactive |  |  |  |  |  | 
COc1ccc(C(O[C@@H]2O[C@H](CO)[C@@H](O)[C@H](O)[C@H]2O)C(CO)Oc2ccc(/C=C/CO)cc2OC)cc1O (some centres undefined) | inactive | inactive | inactive | 5.19 µM (active) | inactive | inactive |  |  |  |  |  | 
CC[C@H]1OC(=O)[C@H](C)[C@@H](OC2C[C@@](C)(OC)[C@@H](O)[C@H](C)O2)[C@H](C)[C@@H](OC2O[C@H](C)C[C@H](NC)[C@H]2O)[C@](C)(O)C[C@@H](C)CN(C)[C@H](C)[C@@H](O)[C@]1(C)O (some centres undefined) | inactive | inactive | inactive | inactive | inactive | inactive |  |  |  |  |  | 
CC1=CC(=O)CC(C)(C)C1CCC(C)OC1OC(COC(=O)c2cc(O)c(O)c(O)c2)C(O)C(O)C1O (centres undefined) | inactive | inactive | inactive | 1.16 µM (active) | inactive | inactive |  |  |  |  |  | 
COC(=O)C1=CO[C@@H](O[C@@H]2O[C@H](CO)[C@@H](O)[C@H](O)[C@H]2O)[C@@H]2[C@@H](C)[C@@H](O)C[C@H]12 | inactive | inactive | inactive | inactive | inactive | inactive |  |  |  |  |  | 
CC(C)C1=CCC(C)(O)C(OC2OC(CO)C(O)C(O)C2O)C1 (centres undefined) | inactive | inactive | inactive | 2.33 µM (active) | inactive | inactive |  |  |  |  |  | 
O=C(O[C@H]1[C@@H]2C=CO[C@@H](O[C@@H]3O[C@H](CO)[C@@H](O)[C@H](O)[C@H]3O)[C@@H]2[C@@]2(CO)O[C@@H]12)c1ccc(O)c(O)c1 | inactive | inactive | inactive | 3.27 µM (active) | inactive | inactive |  |  |  |  |  | 
CC(C)N(C[C@H]1O[C@@H](n2cnc3c(N)ncnc32)[C@H](O)[C@@H]1O)C1CC(CCc2nc3ccc(C(C)(C)C)cc3[nH]2)C1 (some centres undefined) | inactive | inactive | inactive | inactive | inactive | inactive |  |  |  |  |  | 
CC1CCC2(NC1)OC1C(=O)C3C4CCC5CC(O[C@@H]6O[C@H](CO)[C@@H](O)[C@H](O)[C@H]6O[C@@H]6O[C@@H](C)[C@H](O)[C@@H](O)[C@H]6O)CCC5(C)C4CCC3(C)C1C2C (some centres undefined) | inactive | inactive | inactive | inactive | inactive | inactive |  |  |  |  |  | 
CC1CCC2(C)C(CC(O)C(O)C23CO3)C1(C)CCC1=CC(=O)OC1O (centres undefined) | inactive | inactive | inactive | inactive | inactive | inactive |  |  |  |  |  | 
C/C=C1\[C@H](O[C@@H]2O[C@H](CO)[C@@H](O)[C@H](O)[C@H]2O)OC=C(C(=O)OC)[C@H]1CC(=O)OC | inactive | inactive | inactive | inactive | inactive | inactive |  |  |  |  |  | 
CC1(C)CCCC2(C)C3=C(C(=O)OC3O)C(O)CC12 (centres undefined) | inactive | inactive | inactive | inactive | inactive | inactive |  |  |  |  |  | 
CC(=O)OC1C(O)CC(O[C@@H]2O[C@H](CO)[C@@H](O)[C@H](O)[C@H]2O)C2CCC3C(=O)OC(c4ccoc4)CC3(C)C21 (some centres undefined) | inactive | inactive | inactive | inactive | inactive | inactive |  |  |  |  |  | 
C=C(C)C(C)C1OC23CC4(CO2)C(CCC2C5(C)CCC(OC6OCC(O)C(OC7OC(CO)C(O)C(OC8OCC(O)C(O)C8O)C7O)C6OC6OC(CO)C(O)C6O)C(C)(C)C5CCC24C)C3C(C)(O)C1OC(C)=O (centres undefined) | inactive | inactive |  |  |  |  |  |  | inactive [at 11.6 µM] | 644% [at 11.5 µM] | 3.65% [at 11.6 µM] | 8.02% [at 11.5 µM]
Cn1c(=O)c2nc(/C=C/c3cccc(Cl)c3)n(C)c2n(C)c1=O | inactive | inactive | inactive | inactive | inactive | inactive |  |  |  |  |  | 
